Data published in PubChem BioAssay.
The source made the active and inactive calls. Unless noted, how the calls were made is not given here.

Columns and labels:
[1] = A549 cell viability effects, profiling panel, calcein-AM fluorescence, 48 h, basal (AID 1162); conditions: higher = more signal; further: test concentration not given here
[2] = adipocyte viability effects, profiling panel, cell-based, 3T3-L1 adipocytes, calcein-AM fluorescence, 48 h, basal (AID 1163); conditions: 3T3-L1 adipocytes viability, higher = more signal; further: test concentration not given here
[3] = HepG2 cell viability effects, profiling panel, calcein-AM fluorescence, 48 h, basal (AID 1164); conditions: higher = more signal; further: test concentration not given here
[4] = MM1S cell viability effects, profiling panel, calcein-AM fluorescence, 48 h, basal (AID 1165); conditions: higher = more signal;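 further: viability of MM1S multiple myeloma cells under basal unstimulated conditions; test concentration not given here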
[5] = basal RPMI8226 viability, no added stimulus, profiling panel, cell-based, calcein-AM fluorescence, 48 h, PK04 Diversity Set (AID 1166); conditions: RPMI8226 myeloma viability, higher = more signal;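 further: cells grown under basal conditions without added stimulus; test concentration not given here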
[6] = basal HepG2 mitochondrial membrane potential changes, profiling panel, cell-based, JC-1 fluorescence, 24 h, 100 nL compound (AID 1167); conditions: higher = more signal; further: test concentration not given here
[7] = basal 3T3-L1 adipocyte mitochondrial potential changes, profiling panel, cell-based, JC-1 fluorescence, 3T3-L1 adipocytes, 24 h, 100 nL compound (AID 1168); conditions: JC-1 mitochondrial fluorescence, higher = more signal, called active from +8 up or from −8 down; further: test concentration not given here
[8] = basal RPMI8226 mitochondrial membrane potential changes, profiling panel, cell-based, JC-1 fluorescence, 24 h, 100 nL compound (AID 1169); conditions: RPMI8226 myeloma, JC-1 mitochondrial potential fluorescence, higher = more signal; further: test concentration not given here
[9] = basal MM1S mitochondrial membrane potential changes, profiling panel, cell-based, JC-1 fluorescence, 24 h, 100 nL compound (AID 1170); conditions: higher = more signal; further: test concentration not given here
[10] = A549 lung cancer cell viability effects, profiling panel, resazurin fluorescence, 24 h, PK04 Diversity Set (AID 1171); conditions: higher = more signal, called active from +8 up or from −8 down; further: test concentration not given here
[11] = HepG2 liver cancer cell viability effects, profiling panel, resazurin fluorescence, 24 h, PK04 Diversity Set (AID 1172); conditions: higher = more signal; further: test concentration not given here
[12] = basal S. cerevisiae growth modulation, no modifier, primary screen, OD600, strain BY4716, 24 h, basal condition (AID 1173); conditions: OD600, 24 h, higher = more signal, called active from +8 up or from −8 down
[13] = MM1S myeloma cell viability, profiling panel, resazurin fluorescence, basal, 24 h, PK04 Diversity Set (AID 1174); conditions: higher = more signal, called active from +8 up or from −8 down;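 further: MM1S multiple myeloma cell line; test concentration not given here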
[14] = molecular target: Dihydroorotate dehydrogenase (quinone), mitochondrial (Plasmodium falciparum (isolate 3D7)) (UniProt Q08210); experiment: PfDHODH enzyme inhibitors, primary screen, biochemical, C-terminal His tag, absorbance 600 nm (AID 1175); conditions: DCIP absorbance 600 nm, higher = more signal, called active from +8 up or from −8 down;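 further: recombinant parasite enzyme with a five histidine tag at its C terminus; test concentration not given here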
Dihydroorotate dehydrogenase (quinone), mitochondrial (Plasmodium falciparum (isolate 3D7)), sequence (Q08210 whole entry, looked up): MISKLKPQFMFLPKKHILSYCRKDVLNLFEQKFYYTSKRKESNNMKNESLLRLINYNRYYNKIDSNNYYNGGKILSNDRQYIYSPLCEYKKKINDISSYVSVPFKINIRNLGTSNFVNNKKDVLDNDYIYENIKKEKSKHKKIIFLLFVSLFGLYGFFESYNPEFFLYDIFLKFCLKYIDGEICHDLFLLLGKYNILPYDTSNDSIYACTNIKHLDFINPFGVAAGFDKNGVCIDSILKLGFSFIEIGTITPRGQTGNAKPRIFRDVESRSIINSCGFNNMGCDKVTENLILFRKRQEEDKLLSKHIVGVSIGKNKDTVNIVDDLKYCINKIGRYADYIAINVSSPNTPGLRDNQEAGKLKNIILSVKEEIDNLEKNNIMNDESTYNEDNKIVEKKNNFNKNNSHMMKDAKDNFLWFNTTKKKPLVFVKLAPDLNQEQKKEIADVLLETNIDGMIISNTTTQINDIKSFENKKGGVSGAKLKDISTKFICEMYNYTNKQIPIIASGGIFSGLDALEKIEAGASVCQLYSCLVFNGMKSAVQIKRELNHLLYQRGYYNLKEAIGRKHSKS

[15] = P. aeruginosa biofilm formation inhibitors, primary screen, strain PAO1, LB-PBS medium, absorbance 600 nm (AID 1176); further: test concentration not given here; conditions: P. aeruginosa PAO1 growth/biofilm, A600, 12 h; higher = more signal
[16] = S. cerevisiae RM11-1a growth modifiers, primary screen, strain RM11-1a, OD600, basal, 24 h (AID 1177); conditions: OD600, 24 h, higher = more signal, called active from +8 up or from −8 down;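 further: cultures grown under basal conditions with no added stressor; test concentration not given here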
[17] = E. coli acrAB mutant growth effects, primary screen, E. coli filamentation inducers, strain DRC39, OD650, 24 h (AID 1178); conditions: higher = more signal, called active from +8 up or from −8 down;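 further: growth measured as culture turbidity by optical density at 650 nm; test concentration not given here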
[18] = E. coli acrAB mutant growth effects, primary screen, E. coli filamentation inducers, strain DRC39, OD650, 48 h (AID 1179);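 further: screen aims at cell division blockers that make cells filament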; conditions: E. coli DRC39 delta-acrAB growth, higher = more signal, called active from +8 up or from −8 down
[19] = RPMI8226 myeloma cell viability, profiling panel, resazurin fluorescence, basal, 24 h, PK04 Diversity Set (AID 1180); conditions: higher = more signal;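 further: RPMI8826 multiple myeloma cell line at 5000 cells per well; test concentration not given here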
[20] = molecular target: E3 ubiquitin-protein ligase XIAP (Homo sapiens) (UniProt P98170); experiment: XIAP binders, primary screen, biophysical, small-molecule microarray, fluorescence 635 nm (AID 1181); conditions: small-molecule microarray binding, higher = more signal;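 further: score merges 667 nm emission and signal to noise over triplicate slides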
E3 ubiquitin-protein ligase XIAP (Homo sapiens), sequence (P98170 whole entry, looked up): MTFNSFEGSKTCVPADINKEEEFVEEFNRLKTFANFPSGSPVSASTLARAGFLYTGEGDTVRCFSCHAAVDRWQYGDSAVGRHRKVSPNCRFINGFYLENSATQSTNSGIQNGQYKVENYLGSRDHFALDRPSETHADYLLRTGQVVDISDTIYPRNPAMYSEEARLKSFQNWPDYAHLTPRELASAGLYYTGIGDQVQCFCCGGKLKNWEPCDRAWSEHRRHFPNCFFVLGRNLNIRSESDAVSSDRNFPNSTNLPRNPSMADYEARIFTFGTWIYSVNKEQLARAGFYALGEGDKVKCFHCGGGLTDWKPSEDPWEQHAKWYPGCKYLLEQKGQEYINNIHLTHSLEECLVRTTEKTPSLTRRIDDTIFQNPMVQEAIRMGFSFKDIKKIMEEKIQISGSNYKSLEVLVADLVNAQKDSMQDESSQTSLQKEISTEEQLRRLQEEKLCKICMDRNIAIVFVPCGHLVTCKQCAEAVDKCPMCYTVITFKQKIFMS

Compound: COc1ccc(CCNC(=O)[C@@]2(c3ccc([N+](=O)[O-])cc3)CC(=O)N(CC34CC5CC(CC(C5)C3)C4)[C@@H]2c2ccc(CO)cc2I)cc1
- z-score [1]: -0.68
- z-score [2]: 0.475
- z-score [3]: -1.36
- z-score [4]: -2.44
- z-score [5]: -3.68
- z-score [6]: 2
- z-score [7]: 0.1 (inactive)
- z-score [8]: -0.973
- z-score [9]: -0.571
- z-score [10]: -2.16 (inactive)
- z-score [11]: -1.49
- z-score [12]: 0.0097 (inactive)
- z-score [13]: -1.81 (inactive)
- composite z-score [14]: 0.387 (inactive)
- z-score [15]: 1.8 (inactive)
- z-score [16]: 0.437 (inactive)
- z-score [17]: 0.0777 (inactive)
- z-score [18]: 0.223 (inactive)
- z-score [19]: -1.79
- composite z-score [20]: -0.195

Compound: COC(=O)[C@@]1(Cc2ccccc2)[C@H]2c3cc(C(=O)N4CCCC4)n(Cc4ccc(O)c(OC)c4)c3C[C@H]2CN1C(=O)c1ccccc1
- z-score [1]: 0.114
- z-score [2]: 0.0713
- z-score [3]: 0.876
- z-score [4]: -1.27
- z-score [5]: -1.65
- z-score [6]: 0.848
- z-score [7]: -1.63 (inactive)
- z-score [8]: 0.332
- z-score [9]: -0.601
- z-score [10]: -1.5 (inactive)
- z-score [11]: -1.82
- z-score [12]: 1.93 (inactive)
- z-score [13]: -0.948 (inactive)
- composite z-score [14]: 0.05 (inactive)
- z-score [15]: 0.675 (inactive)
- z-score [16]: 1.8 (inactive)
- z-score [17]: -1.12 (inactive)
- z-score [18]: -0.697 (inactive)
- z-score [19]: -2.74
- composite z-score [20]: 0.224

Compound: COc1ccc([C@H]2C[C@H]3C(I)=C[C@@H]2C(=O)[C@]32CO2)cc1
- z-score [1]: -0.87
- z-score [2]: 0.698
- z-score [3]: -0.856
- z-score [4]: -3.23
- z-score [5]: -2.81
- z-score [6]: -0.22
- z-score [7]: 0.315 (inactive)
- z-score [8]: -0.474
- z-score [9]: -0.967
- z-score [10]: 0.46 (inactive)
- z-score [11]: 0.91
- z-score [12]: -9.78 (active)
- z-score [13]: -0.306 (inactive)
- composite z-score [14]: -0.174 (inactive)
- z-score [15]: 0.167 (inactive)
- z-score [16]: -1.14 (inactive)
- z-score [17]: 1.73 (inactive)
- z-score [18]: 0.344 (inactive)
- z-score [19]: 0.867
- composite z-score [20]: 0.288

Compound: CN1C(=O)C2C=CC(C(O)C=Cc3ccc([N+](=O)[O-])cc3)N(Nc3ccccc3)C2C1=O (stereo not given)
- z-score [1]: -0.598
- z-score [2]: -1.6
- z-score [3]: -0.432
- z-score [4]: -0.655
- z-score [5]: -0.997
- z-score [6]: -1.53
- z-score [7]: -1.48 (inactive)
- z-score [8]: -0.634
- z-score [9]: -0.681
- z-score [10]: -0.408 (inactive)
- z-score [11]: -0.891
- z-score [12]: -4.48 (inactive)
- z-score [13]: -1.55 (inactive)
- composite z-score [14]: -1.01 (inactive)
- z-score [15]: 1.41 (inactive)
- z-score [16]: -0.709 (inactive)
- z-score [17]: -0.377 (inactive)
- z-score [18]: -0.668 (inactive)
- z-score [19]: -1.45
- composite z-score [20]: 0.376

Compound: C=C(CCCC)C(=O)CC[C@H](OC(=O)c1cccnc1)c1ccc(OCCO)cc1
- z-score [1]: -0.15
- z-score [2]: 0.355
- z-score [3]: -0.478
- z-score [4]: -3.34
- z-score [5]: -3.28
- z-score [6]: 0.697
- z-score [7]: -0.597 (inactive)
- z-score [8]: -0.658
- z-score [9]: -1.44
- z-score [10]: -0.475 (inactive)
- z-score [11]: -0.91
- z-score [12]: -0.329 (inactive)
- z-score [13]: -3.27 (inactive)
- composite z-score [14]: -0.816 (inactive)
- z-score [15]: 1.09 (inactive)
- z-score [16]: 1.32 (inactive)
- z-score [17]: -0.911 (inactive)
- z-score [18]: -0.855 (inactive)
- z-score [19]: -3.01
- composite z-score [20]: 0.0322

Compound: COCCOC(=O)N1C(=O)[C@@]2(c3cc(C#CCCO)ccc31)[C@H](c1ccc(O)cc1)N1[C@H](c3ccccc3)[C@H](c3ccccc3)OC(=O)[C@H]1[C@@H]2C(=O)N1CCN(c2ncccn2)CC1
- z-score [1]: -0.858
- z-score [2]: -0.721
- z-score [3]: -0.753
- z-score [4]: -0.0852
- z-score [5]: 0.248
- z-score [6]: 0.0243
- z-score [7]: -1.45 (inactive)
- z-score [8]: -0.139
- z-score [9]: -0.611
- z-score [10]: 0.838 (inactive)
- z-score [11]: 1.36
- z-score [12]: 0.467 (inactive)
- z-score [13]: -0.0402 (inactive)
- composite z-score [14]: -0.235 (inactive)
- z-score [15]: 0.541 (inactive)
- z-score [16]: 0.035 (inactive)
- z-score [17]: -0.235 (inactive)
- z-score [18]: -0.62 (inactive)
- z-score [19]: 0.783
- composite z-score [20]: 0.17

Compound: Cc1ccc([C@H]2C(C(=O)O)=CCN2S(=O)(=O)c2ccc(C)cc2)cc1
- z-score [1]: -0.261
- z-score [2]: -0.456
- z-score [3]: -0.577
- z-score [4]: -0.458
- z-score [5]: -0.922
- z-score [6]: -1.39
- z-score [7]: -0.521 (inactive)
- z-score [8]: 0.284
- z-score [9]: -0.0534
- z-score [10]: -0.29 (inactive)
- z-score [11]: -0.585
- z-score [12]: 0.292 (inactive)
- z-score [13]: -0.81 (inactive)
- composite z-score [14]: -0.381 (inactive)
- z-score [15]: -0.088 (inactive)
- z-score [16]: -0.114 (inactive)
- z-score [17]: -0.429 (inactive)
- z-score [18]: -0.392 (inactive)
- z-score [19]: -0.325
- composite z-score [20]: 0.296

Compound: CCCC[C@H]1C[C@@H]1[C@@H]1N(P(=O)(c2ccccc2)c2ccccc2)C[C@@](O)(c2ccccc2)CC12CC2
- z-score [1]: -3.9
- z-score [2]: -0.228
- z-score [3]: -5.35
- z-score [4]: -3.29
- z-score [5]: -4.7
- z-score [6]: -2.84
- z-score [7]: -0.556 (inactive)
- z-score [8]: -0.917
- z-score [9]: -2.78
- z-score [10]: 4.58 (inactive)
- z-score [11]: 2.63
- z-score [12]: -0.763 (inactive)
- z-score [13]: 1.07 (inactive)
- composite z-score [14]: -0.244 (inactive)
- z-score [15]: 0.122 (inactive)
- z-score [16]: 0.781 (inactive)
- z-score [17]: -0.446 (inactive)
- z-score [18]: -0.412 (inactive)
- z-score [19]: -1.79
- composite z-score [20]: 0.0447
